LmPK inhibitor = LmPK (Leishmania mexicana) enzyme inhibition; purified LmPK, Kinase-Glo ATP luminescence, 1 h; AID 1721; Potency, µM (top dose mostly 57.5 µM), for the others: at the highest dose activity change, negative = inhibition, actives largely listed as inhibitors; Q27686; 0.37% of 290,000 active; also: potency is read from the fitted curve at half-maximal effect; % is scaled to controls: 0 for no effect and ±100 for the full control effect
Target sequence (Q27686 whole entry, looked up): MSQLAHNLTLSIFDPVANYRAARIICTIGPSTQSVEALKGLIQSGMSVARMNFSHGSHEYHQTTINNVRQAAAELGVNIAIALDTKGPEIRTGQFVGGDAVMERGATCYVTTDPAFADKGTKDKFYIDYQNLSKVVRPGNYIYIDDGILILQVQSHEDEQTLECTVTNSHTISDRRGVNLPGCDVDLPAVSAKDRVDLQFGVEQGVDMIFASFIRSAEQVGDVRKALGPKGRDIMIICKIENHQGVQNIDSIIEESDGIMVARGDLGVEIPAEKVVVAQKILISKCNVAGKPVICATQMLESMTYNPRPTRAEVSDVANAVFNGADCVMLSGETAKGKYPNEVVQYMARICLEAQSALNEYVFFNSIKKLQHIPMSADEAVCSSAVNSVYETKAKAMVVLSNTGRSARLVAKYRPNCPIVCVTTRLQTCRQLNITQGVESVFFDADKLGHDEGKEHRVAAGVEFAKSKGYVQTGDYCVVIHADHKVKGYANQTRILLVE
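ATP generated from ADP (0.1 mM) and PEP (0.5 mM) by 0.1 nM LmPK over 1 h at room temperature (pH 7.2 imidazole buffer) was detected by coupled luciferase luminescence. Values were normalized to uninhibited and no-enzyme wells.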
Pf growth 48h = inhibits P. falciparum growth in the first generation, 48 h. Potency, µM (highest dose often 28.7 µM), for the others: top-dose activity change, negative = inhibition, hits mostly inhibitors. P. falciparum luciferase growth in erythrocytes, 48 h. 5.9% of 310,000 active; also: potency is read from the fitted curve at half-maximal effect; % is scaled to controls: 0 for no effect and ±100 for the full control effect
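Cell-based growth assay: transgenic P. falciparum expressing firefly luciferase, cultured in red cells within RPMI 1640 containing 0.5% w/v Albumax, 24 mM bicarbonate and gentamycin. A drop in luciferase activity indicates inhibition.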
Pf growth 96h = P. falciparum growth inhibition at 96 hours; P. falciparum luciferase reporter growth, 96 h; Potency, µM (series often up to 28.7 µM), inactives show top-dose activity change, negative = inhibition, actives largely listed as inhibitors; 6.9% of 320,000 active; AID 504834; also: potency is read from the fitted curve at half-maximal effect; % is scaled to controls: 0 for no effect and ±100 for the full control effect
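Cell-based qHTS: luciferase-tagged P. falciparum in erythrocytes (2% hematocrit, 0.05% parasitemia final) incubated with compounds for 96 hours, 37 C, 5% CO2; luciferase detection reagent then added and luminescence measured.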
CHX counter = counter-screen for Shiga toxin inhibitors: cycloheximide protein synthesis inhibition | AID 2314 | 12% of 300,000 active | max response, % | cell reporter, cycloheximide protein synthesis inhibition counterscreen; in the data active = max response mostly above about 13%, no sharp cut-off; inactive = mostly below about 14%; also: read at 38.3 µM for the half of the compounds with a filed dose; 0% is about no effect
Shiga inhibitor = inhibitors of Shiga toxin in Vero cells. 9.2% of 290,000 active. inhibition, % at 38.7 µM. Vero cells, Shiga toxin protein synthesis inhibition reporter; in the data active = inhibition mostly above about 28%, no sharp cut-off; inactive = mostly below about 43%; also: 0% is about no effect
The depositor's hits bear a star; i = inactive; ? = inconclusive; . = not tested or not shown. Most compounds without a hit are left out; they make up all but 22% or so of the library. Unless noted, calls follow the shape of the dose curve; as a rule, active = well fitted inhibition curve with a large enough effect; inconclusive = small, poorly fitted or top-dose-only effect, or another doubt; inactive = no such curve, though single readings can be large or run the other way.

SMILES | LmPK inhibitor | Pf growth 48h | Pf growth 96h | CHX counter | Shiga inhibitor
C/C(Cl)=C\Cn1c(O)c(N=NC(N)=S)c2cc(Br)ccc21 | 1% | 10µM* | ? | -2 | 17
O=[N+]([O-])c1ccc(N2CCc3ccccc3C2)cc1 | -1% | 37% | 0% | 26* | .
CCOc1nc(Nc2ccc(F)cc2)nc(N2CCN(c3ccc(OC)cc3)CC2)n1 | 5% | . | ? | 2 | -10
Fc1ccc(Nc2ncnc3sccc23)cc1 | -3% | 26% | 28% | 11 | 35
CC1(C)CC(=O)c2sc(NC(=O)C3COc4ccccc4O3)nc2C1 (configuration not stated) | -2% | 54% | 28% | 34* | 32*
COc1ccc(N2CCN(C3CCCN(Cc4cccc(C(C)=O)c4)C3)CC2)cc1 (configuration not stated) | 1% | ? | ? | 4 | 0
COc1cc(NC(=O)c2cc(C)no2)c(OC)cc1Cl | -6% | 17% | 30% | 1 | -3
Cc1ccccc1CCNC(=O)Cn1ccc2cc(S(=O)(=O)N3CCCC3)ccc21 | 4% | ? | ? | 2 | -5
Cc1nnc(SC(C)C(=O)Nc2ccc(N3CCOCC3)cc2)n1Cc1ccccc1 (configuration not stated) | . | 3% | 26% | . | .
Cc1nc(NCCc2ccccc2)sc1C(=O)O | -2% | 137% | 111% | 21 | 41*
Cc1onc(-c2ccccc2)c1C(=O)N1CCN(c2ccccc2F)CC1 | 1% | -10% | ? | -3 | -5
Cc1cccc(C(=O)N[C@H](C(=O)Nc2cccc(S(=O)(=O)N3CCCC3)c2)C(C)C)c1 | 6% | ? | ? | -4 | -2
COc1ccc(S(=O)(=O)N2CCC(NC(=O)C3CCCCC3)CC2)cc1 | 4% | 16% | 19% | 1 | 5
CCOC(=O)Cn1nnnc1CN(Cc1ccccc1)Cc1cc2cc(CC)ccc2[nH]c1=O | 1% | -14% | 12µM* | -2 | 3
NCc1cc2c3c(c1)CCCN3CCC2 | 1% | -6% | 7.4µM* | -9 | -16
Cc1ccccc1C(=O)N1CCC(C(=O)NN2C(=O)NC3(CCC(C)CC3)C2=O)CC1 (configuration not stated) | . | -9% | -12% | . | .
Cc1ccc(-c2noc(CCCc3ccccc3)n2)cc1 | -1% | 17% | . | 31* | 62*
O=C(CCCSc1ccccc1)Nc1nc(-c2ccccn2)cs1 | 9% | . | 7.4µM* | 7 | -8
COc1ccc(N(C)C(=O)c2ccc(NC(=O)CCS(=O)(=O)c3cccs3)cc2)cc1 | -1% | -10% | ? | -3 | 13
CC1(C)CC(=O)c2cc(N=C/C(C(=O)c3ccccc3)=C(\O)c3ccccc3)c(=O)oc2C1 | 3% | 8% | 34% | 43* | 185*
COc1ccccc1NCC(=O)c1ccc(Cl)cc1 | -5% | -1% | 33% | 6 | 13
CC1C(=O)N2CCCc3cc(NC(=O)COc4ccc(Cl)cc4)cc1c32 (configuration not stated) | . | ? | 15µM* | . | .
CCN(CC1CCCO1)C(=O)CCc1nnc(CCc2ccccc2OC)o1 (configuration not stated) | -26% | -13% | -100% | 3 | -9
O=C(/C=C/c1ccco1)Nc1ccc(C(=O)N2CCOCC2)cc1 | -7% | 2% | 9.3µM* | 12 | 26
COc1ccc(CC(=O)NNC(=O)c2cccs2)cc1 | -4% | 31% | 2.9µM* | 6 | 5
OCCCNc1nc(-c2ccccc2)c2cc(Br)ccc2n1 | 1% | -9% | 1.7µM* | 5 | -5
O=C(c1cc2ccccc2oc1=O)N(Cc1ccco1)Cc1cccs1 | 3% | -2% | 3% | 17* | 20
Cc1nc(-c2ccccc2)sc1C(=O)Nc1ccc(S(N)(=O)=O)cc1 | -11% | 2% | 3% | -2 | -5
CCn1c(SCC(N)=O)nnc1C(C)C | 1% | 13% | 8.3µM* | -2 | -13
O=C(NCCc1c[nH]c2ccccc12)/C(=C\c1cccs1)NC(=O)c1ccccc1 | 1% | ? | 15µM* | -2 | -3
